For orientation: AC50 means the midpoint of the concentration-response curve, whichever way the signal moves.

The structures appear in SMILES notation. Where “and” joins values, the source holds several entries; their conditions need not be identical. Equal entries are not always repeated. A structure can be active in one record and inactive in another. Calls of active or inactive are those of the source. How the source made its calls: active means hit-call score of the fitted dose curve at least 0.9, where 1 is the maximum; inactive means score below 0.9.

This test is described as follows: ATG_AP_2_CIS: Attagene CIS-FACTORIAL HepG2 Assay for human Activator Protein 2 (AP-2) (AID 2282932). Conditions: HepG2 AP-2 cis-reporter, Attagene transcription factor profiling; actives raise or lower the signal. How it is done: ATG_CIS is a cell-based, multiplexed-readout assay that uses HepG2, a human liver cell line, with measurements taken at 24 hours after chemical dosing in a 24-well plate.ATG_AP_2_CIS is one of 52 assay component(s) measured or calculated from the ATG_CIS assay. It is designed to make measurements of mRNA induction, a form of inducible reporter, as detected with fluorescence intensity signals by Reverse transcription polymerase chain reaction (RT-PCR) and Capillary electrophoresis technology.Data from the assay component ATG_AP_2_CIS was analyzed into 1 assay endpoint. This assay endpoint, ATG_AP_2_CIS, was analyzed with bidirectional fitting relative to DMSO as the negative control and baseline of activity. Using a type of inducible reporter, measures of mRNA for gain or loss-of-signal activity can be used to understand the reporter gene at the transcription factor-level as they relate to the gene TFAP2A and TFAP2B and TFAP2D. Furthermore, this assay endpoint can be referred to as a primary readout, because this assay has produced multiple assay endpoints where this one serves a reporter gene function. To generalize the intended target to other relatable targets, this assay endpoint is annotated to the dna binding intended target family, where the subfamily is basic helix-turn-helix leucine zipper.
Human liver HepG2 cells are transiently transfected with multiple reporter transcription units (MRTUs) in 6-well plates using FuGene 6 reagent (Roche; 3 ml FuGene/1 mg DNA). The MRTU constructs are regulated by a cis-regulating element (promoter). […] A major difference between the CIS and TRANS system is that in CIS activities of endogenous TFs are measured, whereas the TRANS assay evaluates changes in activities of exogenous, chimeric NR-Gal4 proteins. […] At the end of 24 hour incubation, total RNA was isolated using TriZol reagent (Invitrogen). The isolated RNA is then reverse-transcribed using oligo(dT) primer and Mo-MLV reverse transcriptase (Invitrogen) with DNAse I (Ambion) treatment for 30 min. The one-tenth of the produced cDNA was amplified by PCR using Taq DNA polymerase (Invitrogen) and two reporter sequence-specific primers. The PCR products were fluorescently labeled by primer extension with 6-arboxyfluorescein (6-FAM) 5'-labeled reporter sequence-specific primer (2 min at 95 C, 20 s at 68 C and 10 min at 72 C) and these products were digested with 5U of HpaI (New England Biolabs) for 2h at 37 C. The fragments were purified using Qiaquick PCR columns (Qiagen), analyzed on an ABI 3130xL genetic analyzer (Applied Biosystems) with peak positions identified by using a set of X-rhodamine (ROX)-labeled MapMarker1000 molecular weight standards (BioVentures). The raw capillary electrophoresis data was processed using Attagraph software (Attagene).
Turning to `CC(C)(C)OOC(C)(C)CCC(C)(C)OOC(C)(C)C`, the compound was called inactive.
For the compound `Nc1ccc(N=Nc2ccccc2)cc1`, the AC50 was 169 µM (active).
As to `Nc1cc(Cl)cc(C(=O)O)c1Cl`, the result was inactive.
Regarding `CCCCCOC(=O)c1ccccc1C(=O)OCCCCC`, the call was inactive.
Regarding `Clc1ccccc1Cl`, the compound was classed as inactive.
`Cc1ccc(N)cc1`: the result was inactive.
As for `Cc1ccc(N=C=O)cc1N=C=O`, the compound was called inactive.
As to `c1ccc(N=Nc2ccccc2)cc1`, the call was inactive.
On to `COC(=O)Nc1nc2ccccc2[nH]1`, for which the call was inactive.
Take `CCN(CC)CCO`: the compound was classed as inactive.
`CN(C)[C@@H]1C(=O)C(C(N)=O)=C(O)[C@@]2(O)C(=O)C3=C(O)c4c(O)cccc4[C@@](C)(O)[C@H]3C[C@@H]12`: the compound was classed as inactive.
Still for that read-out and setting: the result for `CCCCC(CC)COC(=O)c1ccc(C(=O)OCC(CC)CCCC)c(C(=O)OCC(CC)CCCC)c1` (stereo not given) reads “inactive”; that for `CCCCOC(=O)c1ccccc1C(=O)OCc1ccccc1`, “inactive”.
Consider `Brc1ccc(Oc2ccccc2)cc1`, for which the compound was classed as inactive.
For the compound `Cc1ccc(N)c(N)c1`, the call was inactive.
As to `Oc1ccccc1Cl`, the result was inactive.
Regarding `CC(C)N(Cc1ccccc1)C(=O)C(C)(C)C`, the call was inactive.
Turning to `Nc1ccc(Cc2ccc(N)cc2)cc1`, the result was inactive.
As to `C[C@]12C=CC3=C4CCC(=O)C=C4CC[C@H]3[C@@H]1CC[C@@H]2O`, the AC50 is 19.8 µM (active) and 26.5 µM (active) and 7.78 µM (active); the outcome was inactive.
With `Cc1cc(N=Nc2ccccc2C)ccc1N`, the call was inactive.
Regarding `CC(C)(C)OOC(=O)c1ccccc1`, the outcome was inactive.
Regarding `c1ccc(C2CO2)cc1` (stereo not given), the compound was called inactive.
On to `CCOC(=O)[C@]1(c2ccccc2)Oc2ccccc2[C@@H]1N`, for which the concentration at half-maximal activity (AC50) was 55.1 µM (active).
Take `ClC1=C(Cl)C2(Cl)C3C(Cl)C=CC3C1(Cl)C2(Cl)Cl` (stereo not given): the outcome was inactive.
On the same count and under the same terms, the result for `O=[N+]([O-])c1ccc(Oc2ccc(Cl)cc2Cl)cc1` reads “inactive”; that for `O=C(N[C@H](c1ccccc1)[C@@H]1CN2CCC1CC2)c1c(Cl)ccc(C(F)(F)F)c1Cl`, “inactive”; that for `C1=Cc2cccc3cccc1c23`, “inactive”.
Same read-out and setting: the result for `CCN(CC)N=O` reads “inactive”; that for `CN(C)c1ccccc1`, “inactive”.
With `COc1cc(C=O)cc2c1[C@H](COC(N)=O)[C@]1(OC(C)=O)ON2C[C@H]2[C@@H]1N2C(C)=O`, the half-maximal activity concentration (AC50) is 33.4 µM (active).
In the case of `ClCCOCCCl`, the compound was classed as inactive.
`Clc1ccc(Cl)c(Cl)c1`: the compound was classed as inactive.
For the compound `CNC(=O)Oc1cccc2c1OC(C)(C)C2`, the outcome was inactive.
With `CCC(C)c1ccc(O)cc1` (stereo not given), the compound was called inactive.
The same measure, in the same setting: under `CCC[CH2][Sn]([Cl])([CH2]CCC)[CH2]CCC` stands “inactive”; under `[Cl-].[Cl-].[Hg+2]`, “inactive”; under `O=P(OCCCl)(OCCCl)OCCCl`, “inactive”.
As for `O=C(Oc1ccc(Br)cc1)N1CCN2CCC1CC2`, the call was inactive.
`CC(C)COC(=O)c1ccccc1C(=O)OCC(C)C`: the call was inactive.

Source of the values: PubChem BioAssay (EPA / NIEHS).
